PP5 inh – blocks human protein phosphatase 5 activity. hit rate 0.18% among 320,000. purified PP5c, OMFP substrate fluorescence. P53041. inhibition, % at 6.7 µM;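 active = inhibition above the campaign's mean inhibition across all tested compounds plus 3 SD, cut at about 9.5% in these data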
Target sequence (P53041 whole entry, looked up): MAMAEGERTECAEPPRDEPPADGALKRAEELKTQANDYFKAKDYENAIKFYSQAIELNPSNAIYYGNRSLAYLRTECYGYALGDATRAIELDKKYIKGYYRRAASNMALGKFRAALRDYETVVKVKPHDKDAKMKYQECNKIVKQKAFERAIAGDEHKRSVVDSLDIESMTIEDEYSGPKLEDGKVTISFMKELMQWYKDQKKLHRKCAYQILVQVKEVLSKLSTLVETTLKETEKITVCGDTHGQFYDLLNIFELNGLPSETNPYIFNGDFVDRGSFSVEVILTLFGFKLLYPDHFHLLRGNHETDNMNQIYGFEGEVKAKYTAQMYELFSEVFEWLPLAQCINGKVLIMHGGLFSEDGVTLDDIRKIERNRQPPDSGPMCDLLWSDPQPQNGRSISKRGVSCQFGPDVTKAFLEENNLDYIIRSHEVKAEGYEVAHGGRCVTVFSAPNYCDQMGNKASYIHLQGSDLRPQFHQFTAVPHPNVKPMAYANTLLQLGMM
GASC-1 inh – human JMJD2C demethylase inhibition; AID 2099; inhibition, % at 2.35 µM; Q9H3R0; hit rate 0.069% among 330,000; GST-JMJD2C(1-420) H3K9me3 demethylation, DELFIA europium;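 active = more than half of a compound's replicate wells show inhibition beyond 50%, single wells judged on their own value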;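 also: signal counts dimethyl H3K9 product captured on neutravidin plate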
KLK7 zymogen act – activates the human kallikrein-7 zymogen; purified proKLK7, EDANS-DABCYL substrate fluorescence; 100% is mature enzyme control, 0% vehicle; P49862; hit rate 0.9% among 370,000; activation, % at 7 µM;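 active = activation above the mean of all tested compounds plus 3 SD, computed per campaign excluding outliers beyond control limits, cut at about 13% in these data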
PP1 inh – blocks human PP1-alpha phosphatase, a PP5 counter-screen | hit rate 0.9% among 320,000 | purified PP1alpha, OMFP fluorescence | inhibition, % at 6.7 µM;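 active = inhibition above the mean inhibition of all tested compounds plus 3 SD, computed separately for each screening campaign, cut at about 15% in these data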
PG9 binder – small molecules binding HIV-1 gp120 antibody PG9; TR-FRET gp120-PG9 antibody binding; inhibition, % at 6.7 µM; hit rate 0.43% among 360,000; AID 624416; in the data active = inhibition above about 8.5%
NR1D1 modulator – Rev-erb alpha (human) modulation; activity, % at 10 µM; AID 1259318; Rev-erbα–FITC-DNA binding, fluorescence polarization, 90 min; hit rate 0.79% among 370,000; P20393;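 active = activity above about 14%, limit read from the data; passing the limit was not always enough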
PG9 binder conf – confirmation of small molecules binding HIV-1 gp120 antibody PG9; shares compounds with PG9 binder; TR-FRET PG9 antibody binding, biochemical; inhibition, % at 6.7 µM; hit rate 90% among 1,500; AID 651571; in the data active = inhibition above about 9%
PGV04 Ab binding – PGV04 control antibody binding, counter-screen. hit rate 95% among 1,500. AID 651604. shares compounds with PG9 binder. inhibition, % at 6.7 µM. TR-FRET PGV04 antibody-gp120 binding, biochemical; in the data active = inhibition above about 9.5%
PG9 bind DR – small molecules binding HIV-1 gp120 antibody PG9 | AID 651848 | shares compounds with PG9 binder | 95 tested, under 10 active | IC50, µM | TR-FRET PG9 antibody-gp120 binding inhibition; in the data active = IC50 below about 10 µM
PGV04 DR counter – PGV04 binding, dose response counter-screen; IC50, µM; TR-FRET binding to control antibody PGV04; shares compounds with PG9 binder; hit rate 20% among 95; AID 651937
PG126 binding DR – binds control antibody PG126 in PG9 counter-screen; shares compounds with PG9 binder; TR-FRET binding to antibody PG126, counterscreen; IC50, µM; hit rate 20% among 95; AID 651939
Each line names hits and unclear results; the compound was inactive in the other large screens (follow-up assays come after a bar, where shown). In the library only some 2.8% were active in any assay of this set; here they are far more common. Rule as the data show it, unless noted: active = IC50 below about 9 µM; inactive = the rest.

N#Cc1cccc(S(=O)(=O)NCCOc2ccccc2F)c1	none
Cc1cc(N/N=C/c2cccc(F)c2)nc(NCc2ccccc2)n1	none
COc1cccc(C2C(C(=O)c3cc4ccccc4o3)=C(O)C(=O)N2c2cc(C)on2)c1OC (stereo not drawn)	PP1 inh 15, PG9 binder 19 | PG9 binder conf 27 | PGV04 Ab binding 43
CCN(CC)c1ccc2c(Cl)cc(=O)oc2c1	none
COc1cccc(CNC(=O)COC(=O)/C(C#N)=C/c2ccc(N(C)C)cc2)c1	PG9 binder 21 | PG9 binder conf 36 | PGV04 Ab binding 51
COC(=O)C1=C(C)N(Cc2ccc(C(F)(F)F)cc2)C(=NCc2ccccc2C(F)(F)F)NC1c1ccc(Cl)cc1 (stereo not drawn)	none (no result: PP5 inh, GASC-1 inh, PP1 inh)
Cc1ccc(S(=O)(=O)c2nnn3c2nc(N2CCOCC2)c2ccccc23)cc1C	none
O=[N+]([O-])c1ccc(S(=O)(=O)Nc2ccc(-c3ccc(N4CCCC4)nn3)cc2)cc1	none
CCN(c1ccc(C(=O)CN2C(=O)NC3(CCOc4ccccc43)C2=O)cc1)S(C)(=O)=O (stereo not drawn)	PG9 binder 9.8 | PG9 binder conf 34 | PGV04 Ab binding 32 | PG9 bind DR inactive | PGV04 DR counter inactive | PG126 binding DR inactive
Cc1nc2ccc(Br)cc2c(-c2ccccc2)c1C(=O)O	PG9 binder 55 | PG9 binder conf 65 | PGV04 Ab binding 77
COc1cc(C(=O)NCc2ccncc2)cc(OC)c1OC	none
Cc1ccc2cc(CN(C(=O)c3cccs3)c3ccccc3)c(=O)[nH]c2c1	PG9 binder 14 | PG9 binder conf 21 | PGV04 Ab binding 33
CC(Sc1cnc2ccccc2n1)C(=O)O (stereo not drawn)	PP1 inh 18, PG9 binder 13 | PG9 binder conf 18 | PGV04 Ab binding 23
O=C(C1=C(O)C(=O)N(CCCn2ccnc2)C1c1cccc(Br)c1)c1ccco1 (stereo not drawn)	PP1 inh 47, PG9 binder 14 | PG9 binder conf 15 | PGV04 Ab binding 15
CON(c1nc(Cl)nc(N(C)C)n1)S(=O)(=O)c1ccc(C)cc1	PG9 binder 10 | PG9 binder conf inactive | PGV04 Ab binding inactive
COc1cccc(C2C(C(=O)c3cc4cccc(OC)c4o3)=C(O)C(=O)N2c2cc(C)on2)c1OC (stereo not drawn)	PG9 binder 14 | PG9 binder conf 22 | PGV04 Ab binding 36
COc1cccc(CNC(=O)[C@H]2CCCN2C(=O)[C@H]2CCCN2C(=O)c2cccs2)c1	none (no result: PP5 inh, GASC-1 inh, PP1 inh)
Cc1cccc(NC(=O)C2CCN(c3nnc(-n4cccc4)s3)CC2)c1C	none (no result: PP5 inh, GASC-1 inh, PP1 inh, PG9 binder)
CCCCC1=CC2=C(c3ccco3)C(=O)C(C)(OC(=O)c3ccc(OC)cc3)C(=O)C2=CN1CCCCO (stereo not drawn)	PG9 binder 13 | PG9 binder conf 19 | PGV04 Ab binding 24
CCOC(=O)NN1C(=O)c2ccccc2NC12CCCC2	none
CC(Sc1ccc2ccccc2n1)C(=O)O (stereo not drawn)	PG9 binder 50 (no result: PP5 inh, PP1 inh) | PG9 binder conf 53 | PGV04 Ab binding 59
O=C(O)c1ccccc1C(=O)O	none
COc1ccc(-c2ccc(NC(=O)c3ccc(Br)o3)cc2)nn1	PG9 binder 14 | PG9 binder conf 13 | PGV04 Ab binding 24
Cn1c(/C(C#N)=C(\O)c2ccccc2Cl)nc2ccccc21	none
